From PubChem BioAssay AID1159580 (chemical genetic matrix, 2015)
Screen size: about 5,500 compounds; about 2,000 (36%) were called active. Not shown: some 18% with an inconclusive outcome. No stated cut-off is given here; in the data, active means normalized growth mostly below about 0.91 (no sharp cut-off); inconclusive means no clear call, values can overlap the other calls; inactive means mostly above about 0.92. The list shows a part of the results.

Assay: chemical genetic growth profiling, strain panel (AID 1159580);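 further: tested at 20 µM; growth read once vehicle control cultures reached saturation at 30 °C; 1 = growth at the plate median or of vehicle wells; lower values mean less growth of the strain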
Settings: growth OD

Measured: normalized growth

CCCNC1CCc2nc(N)sc2C1 (stereo unspecified)
inactive: S. cerevisiae deletion strains, locus YAL013W, strain DEP1, active compounds read low 1.01 | S. cerevisiae deletion strains, locus YBR021W, strain FUR4, active compounds read low 1.02 | S. cerevisiae deletion strains, locus YBR229C, strain ROT2, active compounds read low 1.01 | S. cerevisiae deletion strains, locus YCL029C, strain bik1, active compounds read low 0.997 | S. cerevisiae deletion strains, locus YDL035C, strain GPR1, active compounds read low 1.02 | S. cerevisiae deletion strains, locus YDL074C, strain BRE1, active compounds read low 1.04 | S. cerevisiae deletion strains, locus YDL101C, strain DUN1, active compounds read low 1.01 | S. cerevisiae deletion strains, locus YDL134C, strain PPH21, active compounds read low 1.01 | S. cerevisiae deletion strains, locus YDL185W, strain tfp1, active compounds read low 1.01 | S. cerevisiae deletion strains, locus YDL192W, strain arf1, active compounds read low 1 | S. cerevisiae deletion strains, locus YDR101C, strain arx1, active compounds read low 0.988 | S. cerevisiae deletion strains, locus YDR150W, strain NUM1, active compounds read low 1.01 | S. cerevisiae deletion strains, locus YDR162C, strain NBP2, active compounds read low 1.01 | S. cerevisiae deletion strains, locus YDR318W, strain mcm21, active compounds read low 1 | S. cerevisiae deletion strains, locus YDR388W, active compounds read low 0.994 | S. cerevisiae deletion strains, locus YDR502C, strain sam2, active compounds read low 0.995 | S. cerevisiae deletion strains, locus YEL061C, strain CIN8, active compounds read low 1.01 | S. cerevisiae deletion strains, locus YER110C, active compounds read low 0.99 | S. cerevisiae deletion strains, locus YER155C, strain BEM2, active compounds read low 0.983 | S. cerevisiae deletion strains, locus YER167W, strain BCK2, active compounds read low 1.01 | S. cerevisiae deletion strains, locus YGL078C, strain dbp3, active compounds read low 1.01 | S. cerevisiae deletion strains, locus YGL086W, strain mad1, active compounds read low 0.994 | S. cerevisiae deletion strains, locus YGL248W, strain PDE1, active compounds read low 1.01 | S. cerevisiae deletion strains, locus YGR078C, strain PAC10, active compounds read low 1.03 | S. cerevisiae deletion strains, locus YGR135W, strain pre9, active compounds read low 1 | S. cerevisiae deletion strains, locus YGR229C, strain SMI1, active compounds read low 1.03 | S. cerevisiae deletion strains, locus YGR252W, strain gcn5, active compounds read low 1.03 | S. cerevisiae deletion strains, locus YHR030C, strain SLT2, active compounds read low 1.01 | S. cerevisiae deletion strains, locus YHR079C, strain IRE1 (second series), active compounds read low 0.995 | S. cerevisiae deletion strains, locus YHR094C, strain hxt1, active compounds read low 1 | S. cerevisiae deletion strains, locus YHR129C, strain ARP1, active compounds read low 1.01 | S. cerevisiae deletion strains, locus YHR200W, strain rpn10, active compounds read low 1 | S. cerevisiae deletion strains, locus YIL066C, strain RNR3, active compounds read low 1.02 | S. cerevisiae deletion strains, locus YIL073C, strain SPO22, active compounds read low 1.03 | S. cerevisiae deletion strains, locus YIL125W, strain kgd1, active compounds read low 1 | S. cerevisiae deletion strains, locus YIR030C, strain dcg1, active compounds read low 0.998 | S. cerevisiae deletion strains, locus YJL095W, strain BCK1, active compounds read low 1.02 | S. cerevisiae deletion strains, locus YJL134W, strain LCB3, active compounds read low 1.01 | S. cerevisiae deletion strains, locus YJL168C, strain set2, active compounds read low 1 | S. cerevisiae deletion strains, locus YJL187C, strain SWE1 (second series), active compounds read low 1.01 | S. cerevisiae deletion strains, locus YJR043C, strain POL32, active compounds read low 1 | S. cerevisiae deletion strains, locus YJR075W, strain HOC1, active compounds read low 1 | S. cerevisiae deletion strains, locus YKL009W, strain mrt4, active compounds read low 1.02 | S. cerevisiae deletion strains, locus YKL068W, active compounds read low 1.01 | S. cerevisiae deletion strains, locus YKL085W, strain MDH1 (second series), active compounds read low 1.01 | S. cerevisiae deletion strains, locus YKL085W, strain MDH1, active compounds read low 1.01 | S. cerevisiae deletion strains, locus YKL190W, strain CNB1, active compounds read low 1.02 | S. cerevisiae deletion strains, locus YKR001C, strain vps1, active compounds read low 1.01 | S. cerevisiae deletion strains, locus YLR039C, strain RIC1, active compounds read low 1.05 | S. cerevisiae deletion strains, locus YLR058C, strain SHM2, active compounds read low 1.01 | S. cerevisiae deletion strains, locus YLR102C, strain apc9, active compounds read low 0.997 | S. cerevisiae deletion strains, locus YLR262C, strain YPT6, active compounds read low 1.06 | S. cerevisiae deletion strains, locus YLR268W, strain sec22, active compounds read low 0.992 | S. cerevisiae deletion strains, locus YLR330W, strain CHS5, active compounds read low 1.01 | S. cerevisiae deletion strains, locus YLR342W, strain FKS1 (second series), active compounds read low 1.02 | S. cerevisiae deletion strains, locus YLR371W, strain rom2, active compounds read low 1 | S. cerevisiae deletion strains, locus YLR418C, strain cdc73, active compounds read low 1.01 | S. cerevisiae deletion strains, locus YML016C, strain PPZ1, active compounds read low 1 | S. cerevisiae deletion strains, locus YML032C, strain rad52, active compounds read low 0.992 | S. cerevisiae deletion strains, locus YML124C, strain tub3, active compounds read low 1 | S. cerevisiae deletion strains, locus YMR078C, strain ctf18, active compounds read low 0.999 | S. cerevisiae deletion strains, locus YMR223W, strain ubp8, active compounds read low 1.01 | S. cerevisiae deletion strains, locus YMR263W, strain SAP30, active compounds read low 1.01 | S. cerevisiae deletion strains, locus YMR307W, strain GAS1, active compounds read low 0.995 | S. cerevisiae deletion strains, locus YNL067W, strain RPL9B, active compounds read low 1.01 | S. cerevisiae deletion strains, locus YNL128W, strain TEP1, active compounds read low 1.02 | S. cerevisiae deletion strains, locus YNL153C, strain GIM3, active compounds read low 1 | S. cerevisiae deletion strains, locus YNL233W, strain BNI4, active compounds read low 1.01 | S. cerevisiae deletion strains, locus YNL250W, strain rad50, active compounds read low 0.996 | S. cerevisiae deletion strains, locus YNL271C, strain bni1, active compounds read low 0.993 | S. cerevisiae deletion strains, locus YNL298W, strain CLA4, active compounds read low 1.03 | S. cerevisiae deletion strains, locus YNL307C, strain MCK1, active compounds read low 0.995 | S. cerevisiae deletion strains, locus YNL322C, strain KRE1, active compounds read low 1.01 | S. cerevisiae deletion strains, locus YNR052C, strain pop2, active compounds read low 1 | S. cerevisiae deletion strains, locus YOL006C, strain TOP1, active compounds read low 1.03 | S. cerevisiae deletion strains, locus YOL012C, strain htz1 1.08 | S. cerevisiae deletion strains, locus YOL147C, strain pex11, active compounds read low 0.995 | S. cerevisiae deletion strains, locus YOR061W, strain CKA2, active compounds read low 1.01 | S. cerevisiae deletion strains, locus YOR069W, strain VPS5, active compounds read low 1.01 | S. cerevisiae deletion strains, locus YOR136W, strain idh2, active compounds read low 1 | S. cerevisiae deletion strains, locus YOR144C, strain elg1, active compounds read low 1.01 | S. cerevisiae deletion strains, locus YOR184W, strain ser1, active compounds read low 1.02 | S. cerevisiae deletion strains, locus YOR316C, strain cot1, active compounds read low 1 | S. cerevisiae deletion strains, locus YPL055C, strain LGE1, active compounds read low 1.06 | S. cerevisiae deletion strains, locus YPL241C, strain CIN2, active compounds read low 1.01 | S. cerevisiae deletion strains, locus YPR119W, strain clb2, active compounds read low 1.01 | S. cerevisiae deletion strains, locus YPR141C, strain kar3, active compounds read low 0.996 | S. cerevisiae deletion strains, locus YPR163C, strain tif3, active compounds read low 0.993 | S. cerevisiae deletion strains, locus YPR167C, strain met16, active compounds read low 1.01 | S. cerevisiae deletion strains, strain wtn01, active compounds read low 0.989 | S. cerevisiae strains, strain wild type, active compounds read low 1.01
